Compound activity from PubChem BioAssay.
Only some compounds are listed: those with a hit (about 21% of all), similar ones and a draw of the others.
Pf growth 96h = P. falciparum growth inhibition at 96 hours; hit rate 6.9% among 320,000; P. falciparum luciferase reporter growth, 96 h; Potency, µM (doses to about 28.7 µM), for the others: at the highest dose activity change, negative = inhibition, most hits filed as inhibitors; AID 504834; note: potency is the fitted concentration of half-maximal effect; % is set by controls: 0 for no effect and ±100 for the full control effect
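Cell-based qHTS: luciferase-tagged P. falciparum in erythrocytes (2% hematocrit, 0.05% parasitemia final) incubated with compounds for 96 hours, 37 C, 5% CO2; luciferase detection reagent then added and luminescence measured.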
CHX counter = counter-screen hit for Shiga toxin inhibitors, cycloheximide. hit rate 12% among 300,000. max response, %. cell reporter, cycloheximide protein synthesis inhibition counterscreen; in the data active = max response mostly above about 13%, no sharp cut-off; inactive = mostly below about 14%; note: read at 38.3 µM for the half of the compounds with a filed dose; 0% is about no effect
Shiga inhibitor = Shiga toxin inhibition | inhibition, % at 38.7 µM | Vero cells, Shiga toxin protein synthesis inhibition reporter | hit rate 9.2% among 290,000; in the data active = inhibition mostly above about 28%, no sharp cut-off; inactive = mostly below about 43%; note: 0% is about no effect
Pf growth 48h = inhibits P. falciparum growth in the first generation, 48 h. P. falciparum luciferase growth in erythrocytes, 48 h. AID 504832. Potency, µM (top dose mostly 28.7 µM), inactives show at the highest dose activity change, negative = inhibition, hits mostly inhibitors. hit rate 5.9% among 310,000; note: potency is the fitted concentration of half-maximal effect; % is set by controls: 0 for no effect and ±100 for the full control effect
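Firefly luciferase activity from engineered P. falciparum reports growth; inhibitors lower the luminescent signal. Cultures contained 2% hematocrit erythrocytes at 0.1% final parasitemia.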
* marks the source's active call; other numbers are inactive results; ? = inconclusive; . = no result shown; [ ] = remark or other dose. Unless noted, calls come from the whole dose curve; as a rule, active = well fitted inhibition curve with a large enough effect; inconclusive = small, poorly fitted or top-dose-only effect, or another doubt; inactive = no such curve, though single readings can be large or run the other way.

SMILES	Pf growth 96h	CHX counter	Shiga inhibitor	Pf growth 48h
CCCC(=O)Nc1ccc(-c2cnc(-c3ccc(NC(=O)CCC)cc3)nc2)cc1	29%	1	-5	25%
CCNC(=O)/C(C#N)=C/c1c(N(Cc2ccccc2)Cc2ccccc2)nc2ccccn2c1=O	13µM*	-3	-12	3.7µM*
CNc1oc(/C=C/c2cc(OC)c(OC)c(OC)c2)nc1C#N	.	-9	6	.
CN(Cc1ccccc1)CC1CCCN(CCc2ccccc2F)C1 (stereo not drawn)	?	-3	-6	?
Nn1c(SCC(=O)Nc2ccccc2F)nnc1-c1cccs1	16%	.	.	-2%
CCN(CC(=O)Nc1c(F)cccc1F)C(=O)c1ccccn1	5%	.	.	-17%
CC(=O)Oc1ccc(OC(C)=O)c(SCCCCCN2CCOCC2)c1	7.4µM*	7	26	5.2µM*
Cc1ccc(Nc2c(-c3ccccn3)nc3cc(C)ccn23)cc1	9.3µM*	-4	3	?
CCOc1cc(CNc2ccc(CNc3ncn[nH]3)cc2)ccc1OCc1ccccc1	13µM*	-3	-3	?
O=C(Cc1cccs1)N1CCN(c2nc(-c3ccc(Cl)cc3)cs2)CC1	106%	-5	-5	-16%
CCN(CC)Cc1cc(NC2=NS(=O)(=O)c3ccccc32)ccc1OC(=O)C(C)C	.	-5	-9	.
CCCCc1ccc(C2C3=C(CC(C)(C)CC3=O)NC3=C2C(=O)c2ccccc23)cc1 (stereo not drawn)	?	-3	-11	13µM*
N#CCOC(=O)c1c2c(nc3ccccc13)CCC2	?	-1	-10	-30%
CC(=O)Nc1nc2cc(N)ccc2s1	?	.	.	9%
N#CC1(NC(=O)COC(=O)C23CC4CC(CC(O)(C4)C2)C3)CCCCC1	23%	-3	-8	10%
COc1ccc(-c2coc3cc(O)cc(O)c3c2=O)cc1	79%	50*	93*	111%
Cc1ccc(C)c(CNS(=O)(=O)c2c(C(=O)N3CCCC3)c(C)n(C)c2C)c1	?	-2	-6	?
CCn1cc(/C=C(\NC(=O)c2ccccc2F)C(=O)NCCCn2ccnc2)c2ccccc21	?	6	-12	-17%
COc1ccc(CN2CC(=O)N(c3ccccc3OC)C2=S)cc1OC	-5%	-2	-5	.
Cc1cc(C(=O)CSc2ccccc2)cc(C)c1O	78%	61*	71*	60%
S=C1Nc2ccccc2Sc2ccc(Cl)cc21	?	-2	1	?
COc1cccc(C(C(=O)NC2CCCC2)N(CC2CCCO2)C(=O)Cc2cccs2)c1 (stereo not drawn)	10%	-4	-4	?
NC(C(=O)O)c1nn[nH]n1 (stereo not drawn)	.	4	7	.
COCCCn1cc(C(=O)c2cc(Br)ccc2O)cc(C#N)c1=O	9.3µM*	2	-7	?
COc1cc(/C=N/Nc2nncn2/N=C/c2ccc(O)c(OC)c2)ccc1O	6%	13*	48*	88%
SMILES	Pf growth 96h	CHX counter	Shiga inhibitor	Pf growth 48h
NS(=O)(=O)c1ccc(NC(=O)c2ccccc2Cl)cc1	.	1	-7	1%
COC(=O)C1=CN(c2ccc(F)cc2)C=C(C(=O)OC)C1c1cccc(Br)c1	-14%	2	-11	12µM*
CCOc1ccc(CCNC(=O)c2ccc(Cl)c(S(=O)(=O)N3CCOCC3)c2)cc1OCC	?	.	.	12µM*
CCOc1ccc(NC(=O)CN2CCCC2c2cccs2)cc1S(=O)(=O)N1CCCCC1 (stereo not drawn)	?	.	.	12µM*
O=C(Nc1ncccc1O)c1cccc(S(=O)(=O)N2CCCC2)c1	-1%	.	.	2%
CCOC(=O)c1nn(-c2ccc(OC)cc2)c(=O)c2c(NC(=O)Cc3ccccc3)scc12	.	10	-1	.
COCC(C)n1c(SCC(=O)NC(=O)NC2CCCC2)nc2ccccc2c1=O (stereo not drawn)	?	.	.	13µM*
COc1ccc(C(=O)NC(C)CCc2ccccc2)cc1 (stereo not drawn)	0%	19*	.	7%
COc1cc(/C=N/NC(=O)c2cccnc2)ccc1OC(=O)c1ccc2c(c1)OCO2	38%	36	17	27%
O=C(Nc1ccccc1Cl)c1cc2ccccc2o/c1=N\O	-28%	41*	123*	90%
Cc1c(/C(O)=C2/C(=O)C(=O)N(Cc3cccnc3)C2c2cccs2)cnn1-c1ccccc1 (stereo not drawn)	.	52*	168*	111%
Cc1ccc(-n2c(CNc3cccc(Cl)c3)n[nH]c2=S)cc1	81%	8	33	8.3µM*
COc1ccccc1C(=O)Nc1nc(-c2ccc3c(c2)OCCO3)cs1	0%	28*	57*	7%
COC(=O)c1cc(C)nc(Sc2ccccc2N)n1	?	18*	45*	?
COc1ccc(NC(=O)CCC(=O)OCc2ccc([N+](=O)[O-])cc2)cc1	?	-7	6	33%[5.75 µM]
O=S(=O)(Cc1ccc(Cl)cc1)c1ccccc1-c1nnc(-c2ccccc2)o1	-1%	7	5	-17%
COc1cc(OC)c2ccc(=O)oc2c1C(CCN1CCN(c2ccccc2)CC1)c1ccc(N(C)C)cc1 (stereo not drawn)	10µM*	-6	-14	12µM*
S=C(NCC1CCCO1)Nc1ccc(Cl)c(Cl)c1 (stereo not drawn)	3%	13	50*	34%
CCN1CCN(C(=O)c2ccc(CSc3ccc(C)cc3)cc2)CC1	7%	13	25	-6%
CC1(C)CC(=O)C2=C(C1)Nc1ccccc1NC2	-7%	44*	139*	-2%
CC(C)Oc1ccccc1NC(=O)CSc1nccn1C	1%	5	-12	13%
CC(C)CCOc1ccc(CO[C@@H]2[C@H]3OC(C)(C)O[C@H]3O[C@@H]2C(O)CO)cc1 (stereo partly drawn)	0%	0	-14	?
COc1ccccc1CCNC(=O)C(=O)c1cn(CC(=O)N2CCOCC2)c2ccccc12	?	61*	80*	28%
Cc1ccc(-c2nc(CN(C)Cc3ccc4nccnc4c3)c(C)o2)s1	-11%	1	-15	12%
Cc1cc(NC(=O)/C=C/c2ccc(F)cc2)n(-c2nc3ccccc3[nH]2)n1	-50%	9	12	?
SMILES	Pf growth 96h	CHX counter	Shiga inhibitor	Pf growth 48h
CC(=O)Nc1cccc(C(=O)Nc2cccnc2)c1	9%	2	-9	19%
Cc1ccc(C(=O)NCC(=O)Nc2ccc3c(c2)CCC3)cc1C	30%	.	.	40%
CCc1nnc(N/N=C/c2ccc(-c3ccc([N+](=O)[O-])cc3)o2)n1N	?	12	-3	12µM*
CC(=O)N[C@H]1[C@H](Oc2ccc3c(c2)CCC2C3CC[C@]3(C)C(=O)CCC23)O[C@H](CO)[C@@H](O)[C@@H]1O (stereo partly drawn)	7%	-1	-5	9%
Cc1ccc(-c2nnc(-c3ccccc3)o2)cc1	?	49*	49*	477%
CCc1ccc(OCC(=O)Nc2ccc3[nH]ncc3c2)cc1	?	-2	3	9%
